Results reported in PubChem BioAssay AID1159580 (chemical genetic matrix, 2015).
Values joined by “and” are separate entries in the source; they are usually repeats but may differ in a detail not shown here. Equal entries are not always repeated. Hit rate of the full screen: of about 5,500 compounds, about 2,000 (36%) were called active. Inconclusive results (about 18%) are left out. No stated cut-off is given here; in the data, active means normalized growth mostly below about 0.91 (no sharp cut-off); inconclusive means no clear call, values can overlap the other calls; inactive means mostly above about 0.92. This is one part of the list.

Test: chemical genetic growth profiling, strain panel (AID 1159580);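 further: tested at 20 µM; growth read once vehicle control cultures reached saturation at 30 °C; 1 = growth at the plate median or of vehicle wells; lower values mean less growth of the strain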
Details: growth OD

Measured: normalized growth

CCOC(=O)C(C)(C)Oc1ccc(Cl)cc1
inactive: S. cerevisiae deletion strains, locus YJR075W, strain HOC1, hits give low values 1.01 and 0.998 | S. cerevisiae deletion strains, locus YKL009W, strain mrt4, hits give low values 1.02 | S. cerevisiae deletion strains, locus YKL068W, hits give low values 1 | S. cerevisiae deletion strains, locus YKL085W, strain MDH1 (second series), hits give low values 1.01 | S. cerevisiae deletion strains, locus YKL085W, strain MDH1, hits give low values 1.01 | S. cerevisiae deletion strains, locus YKL160W, strain elf1, hits give low values 0.98 | S. cerevisiae deletion strains, locus YKL190W, strain CNB1, hits give low values 1.01 | S. cerevisiae deletion strains, locus YKR001C, strain vps1, hits give low values 0.975 | S. cerevisiae deletion strains, locus YKR026C, strain gcn3, hits give low values 0.974 | S. cerevisiae deletion strains, locus YKR091W, strain srl3, hits give low values 0.978 | S. cerevisiae deletion strains, locus YLL001W, strain dnm1, hits give low values 0.987 | S. cerevisiae deletion strains, locus YLL026W, hits give low values 0.97 | S. cerevisiae deletion strains, locus YLL041C, strain sdh2, hits give low values 0.983 | S. cerevisiae deletion strains, locus YLR027C, strain aat2, hits give low values 0.994 | S. cerevisiae deletion strains, locus YLR039C, strain RIC1, hits give low values 0.986 | S. cerevisiae deletion strains, locus YLR058C, strain SHM2, hits give low values 1.01 | S. cerevisiae deletion strains, locus YLR102C, strain apc9, hits give low values 0.996 | S. cerevisiae deletion strains, locus YLR113W, strain HOG1, hits give low values 0.943 | S. cerevisiae deletion strains, locus YLR221C, strain rsa3, hits give low values 0.985 | S. cerevisiae deletion strains, locus YLR258W, strain gsy2, hits give low values 0.986 | S. cerevisiae deletion strains, locus YLR262C, strain YPT6 (second series), hits give low values 0.965 | S. cerevisiae deletion strains, locus YLR262C, strain YPT6, hits give low values 0.985 | S. cerevisiae deletion strains, locus YLR268W, strain sec22, hits give low values 1 | S. cerevisiae deletion strains, locus YLR320W, strain mms22, hits give low values 0.944 | S. cerevisiae deletion strains, locus YLR330W, strain CHS5, hits give low values 1 | S. cerevisiae deletion strains, locus YLR342W, strain FKS1 (second series), hits give low values 0.988 | S. cerevisiae deletion strains, locus YLR342W, strain FKS1, hits give low values 0.981 | S. cerevisiae deletion strains, locus YLR357W, strain rsc2, hits give low values 1 | S. cerevisiae deletion strains, locus YLR370C, strain arc18, hits give low values 0.983 | S. cerevisiae deletion strains, locus YLR371W, strain rom2, hits give low values 0.971 | S. cerevisiae deletion strains, locus YLR384C, strain iki3, hits give low values 0.969 | S. cerevisiae deletion strains, locus YLR418C, strain cdc73, hits give low values 0.985 | S. cerevisiae deletion strains, locus YML016C, strain PPZ1, hits give low values 1 | S. cerevisiae deletion strains, locus YML032C, strain rad52, hits give low values 0.992 | S. cerevisiae deletion strains, locus YML120C, strain ndi1, hits give low values 0.986 | S. cerevisiae deletion strains, locus YML124C, strain tub3, hits give low values 0.998 | S. cerevisiae deletion strains, locus YMR058W, strain fet3, hits give low values 0.987 | S. cerevisiae deletion strains, locus YMR078C, strain ctf18, hits give low values 0.999 | S. cerevisiae deletion strains, locus YMR125W, strain sto1, hits give low values 0.963 | S. cerevisiae deletion strains, locus YMR129W, hits give low values 0.994 | S. cerevisiae deletion strains, locus YMR205C, strain PFK2, hits give low values 0.934 | S. cerevisiae deletion strains, locus YMR223W, strain ubp8, hits give low values 0.996 | S. cerevisiae deletion strains, locus YMR231W, strain pep5, hits give low values 0.983 | S. cerevisiae deletion strains, locus YMR307W, strain GAS1, hits give low values 0.996 | S. cerevisiae deletion strains, locus YNL067W, strain RPL9B, hits give low values 1.01 | S. cerevisiae deletion strains, locus YNL071W, strain lat1, hits give low values 0.98 | S. cerevisiae deletion strains, locus YNL128W, strain TEP1, hits give low values 1.01 | S. cerevisiae deletion strains, locus YNL175C, strain NOP13, hits give low values 1.01 | S. cerevisiae deletion strains, locus YNL183C, strain NPR1, hits give low values 0.933 | S. cerevisiae deletion strains, locus YNL197C, strain WHI3, hits give low values 1.01 | S. cerevisiae deletion strains, locus YNL209W, strain ssb2, hits give low values 0.992 | S. cerevisiae deletion strains, locus YNL224C, strain SQS1, hits give low values 0.991 | S. cerevisiae deletion strains, locus YNL233W, strain BNI4, hits give low values 0.999 | S. cerevisiae deletion strains, locus YNL248C, strain rpa49, hits give low values 0.979 | S. cerevisiae deletion strains, locus YNL250W, strain rad50, hits give low values 1.02 | S. cerevisiae deletion strains, locus YNL271C, strain bni1, hits give low values 0.997 | S. cerevisiae deletion strains, locus YNL298W, strain CLA4, hits give low values 1 | S. cerevisiae deletion strains, locus YNL307C, strain MCK1, hits give low values 1 | S. cerevisiae deletion strains, locus YNL322C, strain KRE1 (second series), hits give low values 0.973 | S. cerevisiae deletion strains, locus YNL322C, strain KRE1, hits give low values 1.01 and 1 | S. cerevisiae deletion strains, locus YNR049C, strain mso1, hits give low values 0.985 | S. cerevisiae deletion strains, locus YNR052C, strain pop2, hits give low values 1 | S. cerevisiae deletion strains, locus YOL006C, strain TOP1, hits give low values 1.01 | S. cerevisiae deletion strains, locus YOL012C, strain htz1 0.891 | S. cerevisiae deletion strains, locus YOL147C, strain pex11, hits give low values 0.988 | S. cerevisiae deletion strains, locus YOR001W, strain rrp6, hits give low values 0.976 | S. cerevisiae deletion strains, locus YOR061W, strain CKA2, hits give low values 1.01 | S. cerevisiae deletion strains, locus YOR069W, strain VPS5, hits give low values 1 | S. cerevisiae deletion strains, locus YOR070C, strain gyp1, hits give low values 0.995 | S. cerevisiae deletion strains, locus YOR080W, strain dia2, hits give low values 0.97 | S. cerevisiae deletion strains, locus YOR083W, strain WHI5 (second series), hits give low values 1.03 | S. cerevisiae deletion strains, locus YOR083W, strain WHI5, hits give low values 0.982 | S. cerevisiae deletion strains, locus YOR106W, strain vam3, hits give low values 0.999 | S. cerevisiae deletion strains, locus YOR136W, strain idh2, hits give low values 1 | S. cerevisiae deletion strains, locus YOR144C, strain elg1, hits give low values 0.995 | S. cerevisiae deletion strains, locus YOR184W, strain ser1, hits give low values 0.943 | S. cerevisiae deletion strains, locus YOR231W, strain MKK1, hits give low values 0.94 | S. cerevisiae deletion strains, locus YOR265W, strain rbl2, hits give low values 0.991 | S. cerevisiae deletion strains, locus YOR270C, strain vph1, hits give low values 0.987 | S. cerevisiae deletion strains, locus YOR290C, strain snf2, hits give low values 0.976 | S. cerevisiae deletion strains, locus YOR316C, strain cot1, hits give low values 0.997 | S. cerevisiae deletion strains, locus YPL051W, strain arl3, hits give low values 0.984 | S. cerevisiae deletion strains, locus YPL055C, strain LGE1, hits give low values 0.999 | S. cerevisiae deletion strains, locus YPL078C, strain atp4, hits give low values 0.985 | S. cerevisiae deletion strains, locus YPL106C, strain sse1, hits give low values 0.951 | S. cerevisiae deletion strains, locus YPL240C, strain hsp82, hits give low values 0.988 | S. cerevisiae deletion strains, locus YPL241C, strain CIN2, hits give low values 0.997 | S. cerevisiae deletion strains, locus YPL256C, strain CLN2, hits give low values 0.923 | S. cerevisiae deletion strains, locus YPR119W, strain clb2, hits give low values 0.993 | S. cerevisiae deletion strains, locus YPR141C, strain kar3, hits give low values 0.992 | S. cerevisiae deletion strains, locus YPR163C, strain tif3, hits give low values 0.995 | S. cerevisiae deletion strains, locus YPR167C, strain met16, hits give low values 1 | S. cerevisiae deletion strains, strain wtn01, hits give low values 0.993 | S. cerevisiae strains, strain wild type, hits give low values 1
